We go through five molecules from ChEMBL document CHEMBL3433997, “St. Jude Leishmania screening dataset” (2016).

Each structure is given as a SMILES string.

Type in all cases: functional
For experiment [1], the target named is Solute carrier family 2, facilitated glucose transporter member 1 (Homo sapiens) (UniProt P11166). The experiment is described as follows: ST_JUDE_LEISH: Cytotoxicity at 2uM final concentration against transgenic Leishmania Mexicana promastigotes LmGLUT1 that are glucose transport deficient and complemented with the human glucose transporter GLUT1. Activity is measured by DNA content using SYBR green in vitro.

For experiment [2], the target named is Hexose transporter 1 (Plasmodium falciparum) (UniProt O97467). The experiment is described as follows: ST_JUDE_LEISH: Cytotoxicity at 2uM final concentration against transgenic Leishmania Mexicana promastigotes LmPfHT that are glucose transport deficient and complemented with the Plasmodium falciparum hexose transporter. Activity is measured by DNA content using SYBR green in vitro.

The target of experiment [3] is Glucose transporter (Leishmania mexicana) (UniProt O61059). The experiment is described as follows: ST_JUDE_LEISH: Cytotoxicity at 2uM final concentration against transgenic Leishmania Mexicana promastigotes LmGT2 that are glucose transport deficient and complemented with the L. Mexicana glucose transporter 2. Activity is measured by DNA content using SYBR green in vitro.

Solute carrier family 2, facilitated glucose transporter member 1 (Homo sapiens), sequence (P11166 whole entry): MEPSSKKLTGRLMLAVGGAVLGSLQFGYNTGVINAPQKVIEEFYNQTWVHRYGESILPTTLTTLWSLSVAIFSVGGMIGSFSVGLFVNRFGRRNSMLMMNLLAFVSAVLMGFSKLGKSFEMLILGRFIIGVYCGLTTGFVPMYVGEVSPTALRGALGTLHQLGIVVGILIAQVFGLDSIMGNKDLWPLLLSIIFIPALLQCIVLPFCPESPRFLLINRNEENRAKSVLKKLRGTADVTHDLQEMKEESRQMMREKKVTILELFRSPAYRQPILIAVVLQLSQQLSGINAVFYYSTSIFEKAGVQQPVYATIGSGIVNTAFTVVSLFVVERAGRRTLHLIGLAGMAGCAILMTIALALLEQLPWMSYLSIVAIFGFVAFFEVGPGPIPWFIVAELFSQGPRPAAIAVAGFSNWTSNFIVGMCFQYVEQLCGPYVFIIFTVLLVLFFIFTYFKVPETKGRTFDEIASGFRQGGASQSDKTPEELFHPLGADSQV

As to `Cc1ccc(C(=O)Nc2ccnc(N(C)C3CCN(Cc4cccc(O)c4)CC3)c2)cn1`, the inhibition in experiment [1] is 3.48%; in experiment [2] it was 1.94%; in experiment [3], 1.3%.

As for `c1ccc2c(NCCCCCCNc3c4ccccc4nc4ccccc34)c3ccccc3nc2c1`, the figures for the inhibition in experiment [1], in experiment [2] and in experiment [3] were 5.54%, 6.29% and 4.31%, respectively.

For the molecule `CN1CC=C(c2c[nH]c3ccc(OC(=O)c4ccccc4)cc23)C1`, the inhibition in experiment [1] turned out to be 0.69%; in experiment [2], 0.43%; in experiment [3] it was 1%.

Turning to `O=C(/C=C/c1ccc(Cl)c(Cl)c1)N1CCC(CN2CCC(c3c[nH]c4ccc(O)cc34)CC2)CC1`, the inhibition was 1.04% in experiment [1], -0.44% in experiment [2] and 4.21% in experiment [3].

`Oc1cc2c(cc1CN1CCN(Cc3ccccc3)CC1)CCC2`: the inhibition in experiment [1] was 0.8%; in experiment [2], 1.17%; in experiment [3] it was -1.19%.
